Growth data for 5 compounds are collected here from PubChem BioAssay (NCI).

Common to all, as to test: NCI-60 one-dose screen, 48 h (100 = growth as untreated, 0 = no growth, -100 = all killed)
Common to all, as to details: 10 µM unless noted

The test system of test [1] is EKVX NSCLC.
Test [2] has as its system SN12C renal.
For test [3], the system named is UO-31 renal.
The test system of test [4] is TK-10 renal.
For test [5], the system named is ACHN renal.
Test [6] deals with CAKI-1 renal.
Test [7] concerns A498 renal.
Test [8] deals with CCRF-CEM leukemia.
Test [9] concerns MOLT-4 leukemia.
For test [10], the system named is SR leukemia.
Test [11] concerns RPMI-8226 leukemia.
The subject of test [12] is OVCAR-8 ovarian.
Test [13] concerns OVCAR-5 ovarian.
The test system of test [14] is OVCAR-4 ovarian.
Test [15] deals with SK-OV-3 ovarian.
For test [16], the system named is IGROV1 ovarian.
For test [17], the system named is OVCAR-3 ovarian.
The subject of test [18] is NCI/ADR-RES ovarian.

Compounds without any hit were thinned out: in the full panel of roughly 83,000, 20% have a hit.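 Single-concentration screen, 48 h exposure, 96-well plates. Endpoint: percent growth. Below 10 = active.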 A number with no mark means an inactive call. Calls of active or inactive are those of the source.

As for `O=C(/C=C/c1ccc2c(c1)OCO2)c1c(O)c2ccccc2oc1=O`, the growth in test [1] was 108%; in [2], 106%; in test [3], 90.1%; in test [4] it was 113%; in test [5] it was 102%; in test [6], 95%. For the same compound, the growth was 107% in test [7]; 103% in test [8]; 77.6% in [9]; 79% in test [10]; 115% in test [11]; 93.9% in [12]. Further, the growth in test [13] is 102%; in [14], 106%; in test [15], 94.2%; in [16], 112%; in [17], 104%; in [18], 102%.
For the compound `O=C(c1ccc(F)c(F)c1Nc1ccc(I)cc1F)N1CC(O)([C@@H]2CCCCN2)C1`, the growth in test [1] is 24.4%; in [2], 34%; in test [3] it was -9.6% (active); in [4] it was 11.6%; in test [5], 18.2%; in test [6], 21.9%. For the same compound, the growth in test [7] is -71.2% (active); in test [8] it was 39.7%; in test [9] it was 4.19% (active); in [10], -15.2% (active); in test [11] it was 26.7%; in [12] it was 47.9%. In addition, the growth in test [13] was 7.14% (active); in [14] it was 27.8%; in test [15], 29.2%; in test [16] it was 2.25% (active); in test [17] it was 58.7%; in test [18] it was 39.7%.
Consider `COc1cc(Nc2ncc3c(n2)-c2ccc(Cl)cc2C(c2c(F)cccc2OC)=NC3)ccc1C(=O)O`, for which the growth is 89.9% in test [1]; 72.6% in test [2]; 51.7% in test [3]; 63.9% in test [4]; 64.4% in test [5]; 68.2% in test [6]. For the same compound, the growth was 63.2% in [7]; 47.2% in test [8]; 52.8% in test [9]; 5.63% (active) in [10]; 82.7% in test [11]; 68.3% in [12]. The growth is 82.4% in test [13]; 78.4% in test [14]; 61.6% in [15]; 63.3% in test [16]; 72.9% in test [17]; 64.2% in test [18].
On to `O=C(Nc1cccc(Cl)c1)Nc1ncc(CCNc2ncnc3ccsc23)s1`, for which the growth was 34.5% in [1]; 53.7% in [2]; 27.5% in [3]; 28.9% in test [4]; 26.8% in test [5]; 21.7% in test [6]. The growth in test [7] is 29.3%; in test [8], 10.1%; in [9], -4.94% (active); in [10] it was 19.3%; in test [11], 7.45% (active); in [12], 1.53% (active). The growth in [13] is 64.6%; in test [14], 24.6%; in test [15] it was 47.5%; in [16], 36%; in test [17], 38.3%; in test [18] it was 9.39% (active).
Regarding `Cn1cnc2c(F)c(Nc3ccc(Br)cc3F)c(C(=O)NOCCO)cc21`, the growth in test [1] is 54%; in [2], 56.2%; in [3], 48.8%; in test [4] it was 50.5%; in test [5] it was 57.6%; in [6], 45.9%. In addition, the growth in test [7] is -28.4% (active); in test [8], 73.8%; in test [9], 72.9%; in test [10], 64.6%; in [11] it was 63.5%; in test [12] it was 65.8%. Besides, the growth in test [13] was 9.55% (active); in test [14] it was 55.9%; in test [15], 50.2%; in test [16] it was 27.6%; in test [17] it was 106%; in test [18], 69.1%.
